Compound activity (PubChem BioAssay)
TsaE inh: inhibitors of E. coli YjeE (TsaE); P0AF67; purified YjeE enzyme, qHTS inhibition assay; Potency, µM; hit rate 0.05% among 71,000; AID 605
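Fluorescence polarization of a BODIPY Texas Red–ADP probe (2 uM) bound to purified YjeE (10 uM) was read after 15 min room-temperature incubation with compounds. Loss of polarization marks inhibitors; ADP serves as titrated control.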
BRCT inh green: blocks human BRCA1 BRCT binding to phosphopeptide, green readout; AID 875; hit rate 0.05% among 75,000; P38398; BRCA1 BRCT-phosphopeptide binding, green fluorescence polarization; Potency, µM (highest dose often 76.9 µM), for the others: top-dose activity change, negative = inhibition, hits mostly inhibitors;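 further: potency means the concentration at half of the fitted maximal effect; plate controls were peptide without protein for full effect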
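Compounds were incubated for 12 min at room temperature with a complex of 100 nM fluorescein-tagged pBACH1 decapeptide and 250 nM His-tagged BRCT protein. Buffer was phosphate pH 7.3 with EDTA, DTT and Tween 20. Disruption of binding lowers the polarization signal.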
BRCT inh red: BRCT-phosphoprotein interaction inhibition (red fluorophore); AID 892; BRCT-phosphopeptide binding, red fluorescence polarization; Potency, µM (highest dose often 76.9 µM), without a hit: at the top dose activity change, negative = inhibition, most hits filed as inhibitors; P38398; hit rate 0.03% among 75,000; further: on the % scale 0 is the no-effect control and ±100 the full control effect
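Rhodamine-labelled pBACH1 10-mer (100 nM) bound to BRCT domain (100 nM) at pH 7.3; compounds incubated 12 min room temperature, polarization read. Free peptide defines full inhibition; unlabelled decapeptide titrated as control.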
GBA activity: alters purified human glucocerebrosidase activity; hit rate 1.1% among 48,000; P04062; Potency, µM; purified enzyme, resorufin glucoside fluorescence (screen aimed at inhibitors), 20 min; AID 360; in the data active means potency below about 15 µM; inconclusive means mostly about 16 µM to 33 µM;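 further: potency means the concentration at half of the fitted maximal effect; the screen sought inhibitors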
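Normal human glucocerebrosidase (0.2 nM final) was assayed with resorufin β-D-glucopyranoside (30 uM final) in 50mM citric acid/KH2PO4, 10mM sodium taurocholate, 0.01% tween-20, pH 5.9. Compounds were titrated; fluorescence (Ex 548, Em 600) read after 20 min at RT.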
Hsp90 Hop PPI: changes Hsp90-Hop TPR2A binding signal, up or down | hit rate 0.44% among 71,000 | Potency, µM (series often up to 57 µM), without a hit: at the top dose activity change, negative = inhibition | AlphaScreen TPR2A-His6 binding biotin-Hsp90 C-terminal peptide; active means well fitted curve in either direction with a large enough effect; inconclusive means small, poorly fitted or top-dose-only effect, or another doubt; further: potency means the concentration at half of the fitted maximal effect; on the % scale 0 is the no-effect control and ±100 the full control effect
DNA Pol III inh: inhibitors of bacterial DNA polymerase III holoenzyme. reconstituted DNA polymerase III holoenzyme replication, biochemical. Potency, µM (titrated, usually from 57.1 µM), without a hit: at the top dose activity change, negative = inhibition. hit rate 0.25% among 71,000. AID 603; further: potency means the concentration at half of the fitted maximal effect; on the % scale 0 is the no-effect control and ±100 the full control effect
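Reconstituted *E. coli* holoenzyme (0.35 nM Pol III, 1 nM beta, 154 nM SSB, 2 nM primase) was preincubated with compound for 15 min at RT. Synthesis on 1.4 nM ssM13Gori ran 35 min, then was stopped with PicoGreen/EDTA and read as dsDNA fluorescence.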
An asterisk follows results filed as active; i = inactive; ? = inconclusive; nt = no result given; ! = not confirmed by another sample; [ ] = dose if it differs, or a comment. Compounds with a hit are over-represented: about 1.2% of the library has one in this group of screens. Unless noted, the call rests on the fitted dose curve; in most records, active means well fitted curve in the direction sought with a large enough effect; inconclusive means small, poorly fitted or top-dose-only effect, or another doubt; inactive means no such curve, though single readings can be large; an effect the other way counts as inactive or inconclusive.

SMILES | TsaE inh | BRCT inh green | BRCT inh red | GBA activity | Hsp90 Hop PPI | DNA Pol III inh
O=c1[nH]c(SCc2ccc(F)cc2)nc2c1cnn2-c1ccc(F)cc1 | i | -1% | 0% | nt | 1% | -3%
Cc1nnc(N2CCN(Cc3ccccc3)CC2)[nH]c1=O | i | 0% | 2% | >77 | -6% | 0%
Clc1ccc([C@@H](c2ccccc2Cl)C(Cl)Cl)cc1 | i | nt | nt | nt | ? | -1%
O=C(CCCCCn1c(=S)[nH]c2cc3c(cc2c1=O)OCO3)N1CCN(C(=O)c2ccco2)CC1 | i | -2% | 1% | ? | 0% | ?
Cc1cc(NC(=O)c2ccc(N(C)S(=O)(=O)c3ccccc3)cc2)no1 | i | -2% | -1% | 15* | -2% | -2%
Cc1ccccc1-c1cc(NCCN2CCOCC2)ncn1 | i | -2% | 0% | nt | -8% | -4%
CCCCCC[C@@H]([C@H](C)O)n1cnc2c(N)ncnc21 | i | 1% | -2% | nt | -3% | -5%
Cn1c(=O)c(-c2cccs2)nc2cnc(Oc3ccccc3)nc21 | i | 3% | -2% | nt | ? | -9%
CC(=O)S[C@@H]1CC2=CC(=O)CC[C@@]2(C)[C@H]2CC[C@]3(C)[C@H](CC[C@@]34CCC(=O)O4)[C@H]12 | i | -1% | -1% | nt | -4% | -6%
COc1ccc2ccccc2c1C(O)c1nccn1C (stereo unspecified) | i | 13µM* | ? | nt | -4% | 48%
O=C(CN1C2=NCCCN2c2ccccc21)c1ccc(Br)s1 | i | -3% | 1% | 6.6* | -2% | -1%
O=C(CN1CCC(c2nc3ccccc3[nH]2)CC1)Nc1ccc2c(c1)OCO2 | i | -1% | -1% | 14* | -6% | 0%
CCOc1cccc2cc(-c3csc(NC(=O)CCC(=O)N4CCN(C)CC4)n3)c(=O)oc12 | i | 0% | 0% | 12* | 2% | -3%
CCn1c(Cn2nnc(-c3ccccc3)n2)nnc1SCC(=O)Nc1ccccc1 | i | 1% | 1% | 9.6* | 1% | -4%
COCCn1c(=O)cnc2cnc(N(C)C)nc21 | i | 1% | -1% | nt | -5% | 11%
COCC(=O)N1CCC2(CC1)CN(Cc1ccc(C#N)cc1)C2 | i | -3% | 4% | nt | -7% | -9%
Cc1cc(NC(=O)c2sc(Nc3cccc(C(F)(F)F)c3)nc2N)no1 | i | 1% | -2% | 12* | -11% | -4%
COc1c(CC(=O)c2cc3c(cc2O)OC(C)(C)C(O)C3)ccc2c1C=CC(C)(C)O2 (stereo unspecified) | nt | -1%[3.08 µM] | -1% | nt | nt | nt
NCCCCNCCCN | i | -3% | 1% | nt | -2% | 1%
CCCNC[C@H](O)COc1ccccc1C(=O)CCc1ccccc1 | i | -3%[34.4 µM] | -2%[34.4 µM] | nt | 3%[26 µM] | -6%[25.6 µM]
O=C(/C=C\c1ccc(O)c(O)c1)OCCc1ccccc1 | i | -1% | -4% | nt | ? | -2%
COc1ccc(N2Cc3cccc(C(=O)O)c3C2=O)cc1 | i | -6% | -7% | nt | -3% | 16µM*
Cc1cnc(CNc2ncnc3ccc(-c4ccc(N(C)C)cc4)cc23)cn1 | i | -1% | -5% | nt | -21% | 0%
Cn1c(C(=O)NCCCN2CCCCCC2)cc2c(=O)n(C)c3ccccc3c21 | i | 7% | -2% | nt | -5%[2.3 µM] | 7.9µM*
COCC(=O)NCCNc1nc2ccc(C)cc2cc1C | i | -2% | -1% | 2.8* | 1% | -7%
SMILES | TsaE inh | BRCT inh green | BRCT inh red | GBA activity | Hsp90 Hop PPI | DNA Pol III inh
CCOc1ccc(NC(=O)Cn2nnc(-c3ccccc3F)n2)cc1 | i | -4% | -2% | >77 | 1% | -2%
CCC(=O)Oc1ccc(-c2nc(-c3cccnc3)no2)cc1 | i | 2% | -1% | 7.8* | -1% | -4%
CCOC(=O)c1c(NC(=O)c2cccs2)sc2c1CCCC2 | i | 0% | 0% | nt | 11% | 3%
COc1ccc(NS(=O)(=O)c2cc(C)ccc2C)cc1 | i | 0% | 0% | nt | 2% | -12%
COc1ccc(CNc2nc(-c3cccc(C#N)c3)nc3ccccc23)c(OC)c1 | i | 0% | 0% | nt | 1% | 14%
CCc1nnc(NC(=O)CSc2nnc(CNc3cccc(C)c3)n2-c2ccccc2)s1 | i | -1% | 2% | 11* | -9% | 3%
Fc1c(F)c(F)c(CSc2nc3ccccc3[nH]2)c(F)c1F | i | -2% | -2% | nt | 4µM* | -10%
COc1ccccc1-c1cc(C(=O)NCc2ccco2)no1 | i | 1% | 0% | 13* | -4% | 2%
CCn1c(=N)n(CC(O)COc2cccc(C)c2)c2ccccc21 (stereo unspecified) | i | 2% | 0% | ? | -2% | -10%
COc1ccc(N2CCN(S(=O)(=O)c3cccc(C(F)(F)F)c3)CC2)cc1 | i | 2% | 1% | >77 | -3% | 5%
CN(C)c1ccc(C2(c3ccc(N(C)C)cc3)OC(=O)c3cc(N(C)C)ccc32)cc1 | i | -1% | -2% | nt | 2.5µM* | -2%
C=CCn1c(COc2ccc(F)cc2)nnc1SCC(=O)NC(=O)NCc1ccco1 | i | 0% | 0% | 15* | -3% | -8%
OCC1OC([S-])[C@H](O)C(O)C1O.[Au+] (stereo partly specified) | nt | -2%[3.08 µM] | 32µM* | nt | nt | nt
C[C@@]1(C(=O)O)NCCc2cc(O)c(O)cc21 | i | -1% | -1% | nt | ? | 7.9µM*
O=C(Nc1ccc(OC(F)(F)F)cc1)C1=NCCN1 | i | 1% | -1% | 2* | 3% | 1%
COc1ccc(Oc2ncc3ncc(=O)n(Cc4cccc(OC)c4)c3n2)cc1 | i | -1% | 1% | nt | -4% | -13%
CCN1CCN(c2ccc(NC(=O)c3cccc4ncccc34)cc2)CC1 | i | 0% | -5% | 8.7* | 1% | -2%
FC(F)(F)c1cc(-c2ccco2)nc(-n2cnc3ccccc32)n1 | i | -1% | 1% | 12* | -1% | -2%
